# Measured values taken from ChEMBL document CHEMBL4513216, “Probing the Open Global Health Chemical Diversity Library for Multistage-Active Starting Points for Next-Generation Antimalarials” (ACS Infect Dis, 2020).
# About 8,600 (12%) of roughly 69,000 compounds showed an effect of 50% or more. The entries come from a sample that favours strong results as a whole.
# System: Plasmodium berghei
# Test: Screen against P. berghei liver stage (PbLuc), transformed with Luciferase, at 10uM
# Type: functional, HepG2
# Settings: tested at 10 uM
row,SMILES,INHIBITION
1,CSCCc1n[nH]c2c1CN(S(=O)(=O)c1cn(C)c(C)n1)CC2,-10.8%
2,CN1C(=O)CC[C@@H]2N(C(=O)CCc3cccnc3)CCCC[C@@]21C,44.3%
3,CCc1nc(CN2CCCC(Nc3ncnc4ccsc34)C2)no1 (stereo unspecified),88.5%
4,COc1cc(Cl)cc(CN2CCCC(N3CCOCC3)C2)c1OC (stereo unspecified),15.7%
5,CCN1CCCc2cc(-c3cncn3C(C)CN3CCOCC3)ccc21 (stereo unspecified),27.6%
6,O=c1[nH]c(N2CCCCC2)nc2nccc(-c3ccc4c(c3)OCO4)c12,-5.59%
7,CC(C)c1cc(NCC2(CO)CCCC2)ncn1,44.3%
8,COCc1n[nH]/c(=N\C(=O)c2c3c(nc4onc(C)c24)CCC3)s1,10.7%
9,CC(C)N1CCC(c2n[nH]cc2-c2ccnc(N)c2)C1 (stereo unspecified),26.5%
10,CC(C)Cc1cc(C(=O)NCc2nnc[nH]2)[nH]n1,-21.3%
11,Cc1nn(CC(C)C)c(N(C)C)c1CNCCC(=O)NC(C)C,13%
12,CNC(=O)c1ccc(CN(C)c2ccc(C(F)(F)F)cn2)cc1,58.3%
13,c1cnc(N2CCC3(CCN(Cc4cccnc4)CC3)CC2)nc1,61.4%
14,Cc1cc(S(=O)(=O)NCC(O)c2sccc2C)ccc1F (stereo unspecified),13.9%
15,Cc1cc2n(n1)CC(CNCc1ccc(-n3ccnc3C)nc1)CN2 (stereo unspecified),-13.575%
16,CC(C)=CCC1(C(=O)O)CCCN(c2ccnc(C)n2)C1 (stereo unspecified),47.4%
17,Cc1cccc(CC(=O)NC2CCN(C(=O)NC(C)(C)C)CC2)c1,-38.4%
18,CNC(=O)C1(Cc2cc(C(C)C)no2)CCN(Cc2cccnc2)C1 (stereo unspecified),13.125%
19,CN(C)CCN1C(=O)CC[C@@H]2[C@H]1CCN2C(=O)c1ccc(C#N)cc1,70.4%
20,COc1ccccc1CCN1CCCC(CN(C)Cc2ccc(C)o2)C1 (stereo unspecified),22%
21,COc1cc(CN2CCC3(CC(Nc4ccncn4)C3)C2)cc(OC)c1 (stereo unspecified),44.1%
22,COc1ccc(N2CCN(C(=O)NC(C)c3nncn3C)CC2)cc1 (stereo unspecified),19.4%

row,SMILES,INHIBITION
1,Cc1cc(C(=O)N2CCn3cc(CN4CCCCC4)nc3C2)no1,17.1%
2,CCn1cc(CN2CCCC(COc3ccc(F)cc3)C2)cn1 (stereo unspecified),74%
3,CCS(=O)(=O)NCc1cccnc1N1CCCC(O)C1 (stereo unspecified),89.1%
4,Cc1ccc(CN2CCc3ncnc(-c4ccoc4)c3CC2)o1,-8.28%
5,CC(C)c1cccc(NC(=O)Cn2c(=O)n(C)c(=O)c3sccc32)c1,74.7%
6,Cc1ccc2[nH]c(C(=O)N3CCC4(CC3)C(=O)NCCN4C)nc2c1,10.4%
7,Cc1cc(-c2cnc(N3CCNC(=O)C3)nc2-c2cccnc2C)on1,39.2%
8,c1cc(CN2CCCC2)cc(-n2ccnc2-c2ccncc2)c1,22.7%
9,CN(C)C(=O)CN1CCCC12CCCN(c1ncc(F)cn1)C2 (stereo unspecified),8.31%
10,CCN1CCC2(CCN(c3ncccn3)CC2)C1=O,-12.2%
11,Cc1ccc(F)c(C(=O)NC2CCC(N3C(=O)CCC3=O)CC2)c1 (stereo unspecified),-35%
12,CN(Cc1ccco1)C(=O)CN1CCCC1c1cccs1 (stereo unspecified),62.3%
13,CS(=O)(=O)Cc1nc(CN2CCOc3ccccc3C2)cs1,7.31%
14,O=C(NCc1ccccc1Cn1cncn1)C1CC1,49.8%
15,Cc1cnccc1CN(C)C(=O)c1cccc(CCC(C)(C)O)c1,-2.39%
16,CC(C)CCN(C(=O)c1cccc(NC(N)=O)c1)C1CC1,12.4%
17,CS(=O)(=O)c1cncnc1C1CCCN(C(=O)Nc2ccccc2F)C1 (stereo unspecified),-8.76%
18,CCCc1cc(CNC(=O)C2CCOc3ccccc3C2)on1 (stereo unspecified),26.8%
19,Cc1cc(CNC(=O)NC(C)c2ccc(N3CCOCC3)cc2)no1 (stereo unspecified),35.1%
20,COc1cccc(CN2CCOC(c3cnccn3)C2)c1F (stereo unspecified),-18.9%
21,CC(=O)N1CCC(c2cncc(N3CCCCCC3)n2)CC1,17.4%
22,O=C([C@@H]1CCO[C@@H]2CCN(CC3CCOCC3)C[C@H]21)N1CCCO1,34.4%

row,SMILES,INHIBITION
1,O=C(c1cc(C2CC2)nc2onc(-c3ccccc3)c12)N1CC(O)C1,44.3%
2,CN(C)S(=O)(=O)N1CCN(C(=O)OC(C)(C)C)CC12CCCCC2,27.5%
3,O=C(c1cscn1)N1CC[C@@H]2[C@@H]1CCN2C1CCOC1 (stereo partly specified),12.6%
4,CCCN(C(=O)c1cnc(C)cn1)c1nc2c(s1)CCc1c-2cnn1C,44.8%
5,CC(C)[C@H]1CN(C2Cc3ccccc3C2)C[C@@H]1NS(C)(=O)=O,55%
6,O=C(NCc1ccccc1)C1=NOC2(CCNC2)C1 (stereo unspecified),24.5%
7,O=C1CN(S(=O)(=O)c2ccc(F)cc2)CC(O)CN1CC1CC1 (stereo unspecified),4.07%
8,N#CC1(C(=O)N2CCOC(c3ccc(Cl)cc3)C2)CCCC1 (stereo unspecified),57.1%
9,Cc1ccccc1C(C)N(C)Cc1nc2c(cnn2C)c(=O)[nH]1 (stereo unspecified),26.45%
10,c1ccc(N2CCC3(COCCN(Cc4cccs4)C3)C2)nc1 (stereo unspecified),-7.28%
11,O=C(C1CCOC1)N1C[C@H]2CN(Cc3ccncc3)C(=O)[C@H]2C1 (stereo partly specified),-22.2%
12,Cc1nccn1-c1ccc(NC(=O)C2CCCN2Cc2ccoc2)cc1 (stereo unspecified),54.4%
13,c1nc(CCC2CCCCN2)cc(N2CCCC2)n1 (stereo unspecified),32.8%
14,CCOCCN1CCN(Cc2cccc(C(=O)N(C)C)c2)CC1CC (stereo unspecified),25.6%
15,CN1CC2(CCN(C(=O)Cc3ccccn3)CC2)OCC1=O,-28.2%
16,CCOCC1CN(C(=O)Cc2ccccn2)Cc2cnn(CC)c21 (stereo unspecified),54.4%
17,COc1ccc(-c2cc(C3CCNCC3)ccn2)cc1,23.9%
18,CCOCc1cnc2n1CCN(C(=O)c1cccc3c1OCCO3)C2C (stereo unspecified),52.1%
19,Cc1ncc(-c2ccncc2)c(C2CCN(C(=O)c3ccco3)CC2)n1,-21%
20,CCCS(=O)(=O)N1Cc2nccn2CC(CN2CCCC2)C1 (stereo unspecified),30.3%
21,O=C(c1cncnc1)N1CCCC(c2nccs2)C1 (stereo unspecified),13.54%
22,c1csc(CN2CCCn3cnc(CN4CCCC4)c3C2)c1,41.6%

row,SMILES,INHIBITION
1,NC(=O)C1CCN(C(=O)c2ccn(-c3ccc(F)cc3)n2)CC1,-66.9%
2,COc1ncnc(N)c1CNCCOc1ccccc1Cl,21.3%
3,COCCN1CCC2(C1)c1ccccc1S(=O)(=O)N2Cc1ccccc1 (stereo unspecified),15.3%
4,CCN1CCc2cc(-c3cncn3CC(=O)NC(C)(C)C)ccc21,6.32%
5,C=Cn1cc(CN2CCc3nc(-c4cccnc4)nc(O)c3C2)c(C)n1,1.5%
6,CCC(CN1CCOCC1)n1cncc1-c1ccc2c(c1)CCCN2C (stereo unspecified),39.7%
7,CC(NC(=O)CCC1CCCCC1)c1nnc2n1CCC2 (stereo unspecified),-31.8%
8,CN1CCN(Cc2cnc3n2CCN(Cc2cccnc2)CC3)CC1,-1.36%
9,COc1cccc([C@@H]2CCN(Cc3ccc4ccccc4n3)C[C@H]2O)c1,-18.4%
10,COCC(=O)N[C@H](C(=O)NC(C)c1cc(C)ccc1C)C(C)C (stereo partly specified),57.4%
11,COc1ccc(OCCc2nnc(NC(C)=O)s2)cc1,20.9%
12,Cn1cnc(S(=O)(=O)N2C[C@H]3CC[C@@H](C2)N(Cc2ccccn2)C3)c1,20.9%
13,Cc1ccc2c(c1)OC(C)CN2C(=O)CCc1cccnc1 (stereo unspecified),43.4%
14,CCOC(=O)N1CCN(C(=O)c2sc(-c3ccncc3)nc2C)CC1,24%
15,CC(=O)N1CCC(n2nccc2-c2cnc(N3CCCC3)nc2)CC1,33.7%
16,Cn1cnnc1C1CCCN(C(=O)c2cc(-c3ccccc3)on2)C1 (stereo unspecified),60%
17,Cn1cc(CN2CCc3c(cnc(-c4ccccc4)c3C(=O)O)C2)cn1,23.3%
18,COc1cc(C(=O)N2CCCC2c2noc(C(C)C)n2)on1 (stereo unspecified),-2.143%
19,CN(C)C(=O)N1CCc2c(nnn2C)C1COCC1CC1 (stereo unspecified),12.7%
20,CCOCC(=O)NC1(c2cccc(Cl)c2)CC1,57.3%
21,CC(C)Oc1ncc(C(=O)N2CCC(NC(=O)C3CC3)CC2)cc1Cl,-13.2%
22,COCc1ncn2c1CN(S(=O)(=O)Cc1ccc(C)cc1)CC2,-0.55%

row,SMILES,INHIBITION
1,Cn1ncc2c(=O)[nH]c(CN3CCCC3Cc3ccccc3)nc21 (stereo unspecified),24%
2,N#Cc1ccsc1NC(=O)CCN1CCn2c(nnc2C2CC2)C1,-25.9%
3,CCc1c(O)nc(SCC(=O)N(CC)CC)n(C(C)CC)c1=O (stereo unspecified),29%
4,CC(C)(C)c1nc(CN(Cc2cccnc2)C2CN3CCC2CC3)no1 (stereo unspecified),54.8%
5,CCCOc1ccc(CNC2CCCc3c2cnn3CC)cc1OC (stereo unspecified),52%
6,O=C(NCc1cccnc1N1CCCCC1)c1cccs1,7.12%
7,Cc1cccc2c1ccn2CCC(=O)O,17.6%
8,COc1ccc(CN2CCC3(CCCN(c4ncc(F)cn4)C3)C2)cc1 (stereo unspecified),74.2%
9,CC(C)c1nn(C)c(N2CCOCC2)c1CNC(C)c1ccccn1 (stereo unspecified),23.7%
10,Cc1nc(C)n(CC2CN(CCC(=O)N3CCCCC3)CCO2)n1 (stereo unspecified),21.5%
11,Cn1cc(NC(=O)NCc2ccoc2)ccc1=O,47.4%
12,Cc1ccc(-c2noc(CN3CCc4nn(C)c(=O)cc4C3)n2)cc1,-11.4%
13,c1csc(CN2C[C@@H]3OCCN(CC4CCCO4)[C@@H]3C2)c1 (stereo partly specified),-21.5%
14,CCCc1nc(C)c(C(=O)NCCn2ccnc2)s1,51%
15,CC[C@@]1(O)CCN(C(=O)c2ccc(-n3cnnc3)cc2)C[C@H]1O,20.6%
16,NC(=O)NCCC(=O)NCc1nn(-c2ccccc2)c2c1CCC2,15.115%
17,c1c(CN2CCCC2)nc2n1CCN(CC1CC1)C2,-44.4%
18,COc1ccc(CN2CCOC3(CCCN(C(C)=O)C3)C2)cc1 (stereo unspecified),7.31%
